Bioassay records deposited in PubChem by National Center for Advancing Translational Sciences (NCATS).
TRPML1 blocker: human mucolipin-1 channel inhibition. Q9GZU1. TRPML1-inducible cells, Ca2+ dye fluorescence, FDSS; hits give low values; inhibition of EC80 agonist-evoked calcium signal. activity change, negative = inhibition, % (test concentration not listed). 390,000 compounds, 0.02% hits. AID 624415; in the data active = activity change below about -50%; inconclusive = between about -30% and that limit;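 also: stimulus is agonist 54-4 at its EC80 concentration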
Target sequence (Q9GZU1 whole entry, looked up): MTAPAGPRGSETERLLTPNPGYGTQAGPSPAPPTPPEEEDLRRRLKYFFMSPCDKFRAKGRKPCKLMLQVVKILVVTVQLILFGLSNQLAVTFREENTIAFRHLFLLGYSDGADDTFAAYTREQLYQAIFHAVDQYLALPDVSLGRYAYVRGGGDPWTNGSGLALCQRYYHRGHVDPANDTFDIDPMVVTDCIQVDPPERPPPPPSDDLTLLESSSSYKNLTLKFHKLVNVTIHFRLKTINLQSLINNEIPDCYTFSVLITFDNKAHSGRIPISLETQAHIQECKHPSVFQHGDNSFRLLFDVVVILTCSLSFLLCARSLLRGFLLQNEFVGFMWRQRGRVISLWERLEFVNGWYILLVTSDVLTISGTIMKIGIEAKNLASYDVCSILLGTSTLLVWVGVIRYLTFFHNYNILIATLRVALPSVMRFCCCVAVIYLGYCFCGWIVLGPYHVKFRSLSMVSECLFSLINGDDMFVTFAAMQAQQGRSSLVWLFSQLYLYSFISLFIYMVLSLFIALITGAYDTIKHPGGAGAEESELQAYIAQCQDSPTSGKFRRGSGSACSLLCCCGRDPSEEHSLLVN
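TRPML1-DL cells, Tet-induced overnight (~16 h, 37 °C) at 1,500 cells/well, were loaded with Ca8 no-wash dye plus quencher for 45-90 min at room temperature. Compounds were pinned during FDSS kinetic reading; agonist 54-4 at EC80 (4 uM final) then added.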
TRPV1 PAM: human TRPV1 potentiation; Q8NER1; TRPV1-expressing cells, Fluo-8 calcium influx, capsaicin EC20 potentiation; potentiation, % at 8.33 µM; 320,000 compounds, 0.02% hits; in the data active = potentiation above about 80%; inconclusive = between about 30% and that limit
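Cells expressing TRPV1 were dye-loaded with Fluo-8 and read kinetically: 10 s baseline, 3 min after compound (agonist portion), then 2 min after EC20 capsaicin (allosteric enhancer portion). Calcium-bound dye fluorescence at 480/520 nm.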
TRHR ag: agonists of human TRH receptor; TRHR cells, calcium flux fluo-8, FDSS agonist mode; activation, % at 2 µM; 360,000 compounds, 0.18% hits; AID 493084; in the data active = activation above about 30%
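TRHR-expressing cells, plated overnight in medium with 10% serum, were loaded with fluo-8 calcium dye at room temperature. After a 10 s baseline, library compound was pin-added and calcium release was recorded kinetically (ex 480/em 530) as agonist response.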
TRPV1 agonist: agonists of human vanilloid receptor 1 (TRPV1); TRPV1-expressing cells, Fluo-8 calcium influx, agonist mode; activation, % at 8.33 µM; 320,000 compounds, 0.19% hits; in the data active = activation above about 80%; inconclusive = between about 30% and that limit
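Cells expressing TRPV1 were dye-loaded with Fluo-8 and read kinetically: 10 s baseline, 3 min after compound (agonist portion), then 2 min after EC20 capsaicin (allosteric enhancer portion). Calcium-bound dye fluorescence at 480/520 nm.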
TRPML1 ag: agonists of human TRPML1 channel | Q9GZU1 | TRPML1-expressing cells, Ca2+ dye fluorescence, FDSS | activation, % (no concentration beside the values) | 410,000 compounds, 0.12% hits; in the data active = activation above about 50%; inconclusive = mostly about 30% to 49%
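TRPML1-DL cells, Tet-induced overnight (~16 h, 37 degrees C), loaded 45-90 min at room temperature with Ca8 no-wash calcium dye plus quencher. FDSS fluorescence: 10 s baseline, compound pin-transfer, 110 s agonist read, then EC80 54-4 (4uM final) and 110 s antagonist read.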
TRHR PAM: TRH receptor (human) allosteric enhancement; P34981; TRHR cells, fluo-8 calcium fluorescence, EC20 TRH enhancement; enhancement, % at 2 µM; 360,000 compounds, 0.66% hits; AID 493056; in the data active = enhancement above about 30%
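TRHR-expressing cells loaded with fluo-8 calcium dye were read kinetically (ex 480/em 530) during compound addition, then stimulated with an EC20 of TRH (10 nM final). Enhancement of the Gq-mediated intracellular calcium response was scored.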
Hits are given with their value. Most compounds without a hit are left out; they make up all but 0.96% or so of the library.

For Cc1ccc(C(C)C)c(OCC(=O)NCC2(N3CCOCC3)CCCCC2)c1 the results were TRPML1 blocker inactive, TRHR ag inactive, TRPML1 ag 76 and TRHR PAM inactive.
COc1cccc(C(c2nnnn2CCc2ccccc2)N2CCN(c3ccccc3)CC2)c1OC (stereo not given) was read as TRPML1 blocker inactive, TRPV1 PAM inactive, TRHR ag inactive, TRPV1 agonist inactive, TRPML1 ag 88 and TRHR PAM inactive.
Cc1cccc(C2NC(=O)c3c(sc4c3CCN(C)C4)N2)c1O (stereo not given) was read as TRPML1 blocker inactive, TRHR ag inactive, TRPML1 ag inactive and TRHR PAM 47.
For O=C(Nc1ccc(Br)cc1F)c1cnn2c1NC(=C1CC1)C=C2C(F)F the results were TRPML1 ag inactive.
O=[N+]([O-])c1ccc(C(O)C23CN4CN(CN(C4)C2)C3)cc1 (stereo not given) was read as TRPML1 blocker inactive, TRPV1 PAM inactive, TRHR ag inactive, TRPV1 agonist inactive, TRPML1 ag inactive and TRHR PAM 40.
CC(C)(C)C(=O)Cn1nc(Cl)nc1Cl was read as TRPML1 blocker inactive, TRPV1 PAM inactive, TRHR ag inactive, TRPV1 agonist inactive, TRPML1 ag inactive and TRHR PAM 32.
For Cc1cc2oc(C(=O)N(Cc3ccc(N(C)C)cc3)Cc3ccco3)c(C)c2cc1Cl the results were TRPML1 blocker inactive, TRHR ag inactive, TRPML1 ag inactive and TRHR PAM inactive.
`O=C(Nc1ccccc1)C1C(c2ccccc2)C1(Cl)Cl` (stereo not given) gave TRPML1 blocker inactive, TRPV1 PAM inactive, TRHR ag inactive, TRPV1 agonist 84, TRPML1 ag inactive and TRHR PAM inactive.
Cc1ccc(C(=O)Nc2cccc(N3C(=O)C4CCC(C)CC4C3=O)c2)cc1 (stereo not given) was read as TRPML1 blocker inactive, TRPV1 PAM inactive, TRHR ag inactive, TRPV1 agonist inconclusive, TRPML1 ag inactive and TRHR PAM 33.
Screening O=[N+]([O-])c1cc(Cl)ccc1Nc1nc(Nc2ccc(Cl)cc2[N+](=O)[O-])nc(N2CCOCC2)n1 returned TRPML1 ag inactive.
Cc1cnc2ccccc2c1/C=C/c1ccc(N)cc1 was read as TRPML1 ag inactive.
COc1ccc(Cl)cc1N(C)c1nc(N2CCN(S(=O)(=O)c3ccc(C)cc3)CC2)c2ccccc2n1 was read as TRPML1 ag inactive.
`COc1ccc(CNCc2ccccc2C(F)(F)F)cc1` gave TRPML1 blocker inactive, TRPV1 PAM inactive, TRHR ag inactive, TRPV1 agonist inactive, TRPML1 ag inactive and TRHR PAM inactive.
For CCn1cnc2c(Nc3ccc(CCC(=O)N=C(N)N)cc3)nc(C#N)nc21 the results were TRHR ag inactive and TRHR PAM inactive.
Screening CN(C)c1ccc(-c2nn3c(-c4cc(-c5ccccc5)n[nH]4)nnc3s2)cc1 returned TRPML1 ag inactive.
`O=C(Cc1ccc(OCC2CCCCC2)cc1)NO` gave TRPML1 ag inactive.
`CN1C(=O)/C(=C\c2ccc(N(C)C)cc2)OC1=S` gave TRPML1 blocker inactive, TRPV1 PAM inactive, TRHR ag 203, TRPV1 agonist inconclusive, TRPML1 ag 82 and TRHR PAM inactive.
S=C1NCN(Cc2ccco2)CN1 was read as TRPML1 blocker inactive, TRPV1 PAM inconclusive, TRHR ag inactive, TRPV1 agonist inactive, TRPML1 ag inactive and TRHR PAM 41.
For O=S(=O)(c1cccc2ccccc12)N1CCN(c2nc(-c3cccs3)nc3ccccc23)CC1 the results were TRPML1 ag inactive.
`COc1cccc(N/C(N)=N/c2nc(C(F)(F)F)cc(=O)[nH]2)c1` gave TRPML1 blocker inactive, TRPV1 PAM inactive, TRHR ag inactive, TRPV1 agonist inactive, TRPML1 ag inactive and TRHR PAM 31.
`O=c1oc2ccccc2cc1-c1nc(-c2ccccc2)no1` gave TRPML1 blocker inactive, TRPV1 PAM inactive, TRHR ag inactive, TRPV1 agonist inactive, TRPML1 ag inactive and TRHR PAM inactive.
`O=C(NCCc1nc2ccccc2n1CCOc1cccc2ccccc12)C1CCCCC1` gave TRPML1 ag inactive.
COc1ccc(-c2oc3ccccc3c2C#CC(C)(C)O)cc1 was read as TRPML1 blocker inactive, TRPV1 PAM inactive, TRHR ag inactive, TRPV1 agonist inactive, TRPML1 ag inactive and TRHR PAM 31.
O=C(Nc1c(Cl)cc([N+](=O)[O-])cc1Cl)c1cc(Cl)ccc1O was read as TRPML1 ag inactive.
`CCn1c(C)nc2cc(C(=O)n3cc(C(=O)c4cc(F)ccc4O)cn3)ccc21` gave TRPV1 PAM inactive, TRHR ag inactive, TRPV1 agonist inactive and TRHR PAM 30.
For COC(=O)CC1COc2ccccc2N1C(=O)c1cccc(Cl)c1 (stereo not given) the results were TRPML1 blocker inactive, TRPV1 PAM inactive, TRHR ag inactive, TRPV1 agonist inactive, TRPML1 ag inactive and TRHR PAM inactive.
COc1cc(OC)cc(C(=O)Nc2nnc(NC(=S)Nc3ccccc3)s2)c1 was read as TRPML1 blocker inactive, TRPV1 PAM inactive, TRHR ag inactive, TRPV1 agonist inactive, TRPML1 ag inactive and TRHR PAM 36.
CN(C)S(=O)(=O)c1ccc(N2CCCC2)c(C(=O)NCc2ccc(Cl)cc2)c1 was read as TRPML1 blocker inactive, TRPV1 PAM inactive, TRHR ag inactive, TRPV1 agonist inactive, TRPML1 ag 75 and TRHR PAM inactive.
`CN(C(=O)COC(=O)c1c2c(nc3ccccc13)/C(=C/c1cccc([N+](=O)[O-])c1)CCC2)C1CCS(=O)(=O)C1` (stereo not given) gave TRPML1 blocker inactive, TRPV1 PAM inactive, TRHR ag inactive, TRPV1 agonist inactive, TRPML1 ag inactive and TRHR PAM inactive.
`C=C(C)C1CC=C(C)/C(=N/NC(=O)c2cccc([N+](=O)[O-])c2)C1` (stereo not given) gave TRPML1 blocker inactive, TRPV1 PAM inactive, TRHR ag inactive, TRPV1 agonist inactive, TRPML1 ag inactive and TRHR PAM 37.
For CCn1cc(Cl)c(C(=O)Nc2ccc3c(c2)OCCO3)n1 the results were TRPML1 blocker inactive, TRPV1 PAM inactive, TRHR ag inactive, TRPV1 agonist inactive, TRPML1 ag inactive and TRHR PAM 38.
Screening c1coc(CNc2ncnc3c2[nH]c2ccccc23)c1 returned TRPML1 ag inactive.
Screening N#Cc1cccc(NC(=O)CSc2ccc3c4c(cccc24)C(=O)c2ccccc2-3)c1 returned TRPML1 blocker inactive, TRPV1 PAM inactive, TRHR ag inactive, TRPV1 agonist inactive, TRPML1 ag 80 and TRHR PAM inactive.
